Source: PubChem (National Center for Advancing Translational Sciences (NCATS))
A selection: hits, their analogues and other compounds. The true share with any hit is near 9.2%.
SMN2 splice up – qHTS Assay for Enhancers of SMN2 Splice Variant Expression. HEK293 SMN2-luciferase splicing reporter, luminescence, 30-36 h. Potency, µM (series often up to 46.1 µM), without a hit: top-dose activity change, positive = activation, hits mostly activators. 2.8% of 210,000 active. AID 1458, 2008; note: % of control where 0% means no effect; nearly all actives have a fitted effect of over 55% in size
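qHTS luciferase splicing reporter: luminescence rises when SMN2 exon 7 is included in transfected HEK293 cells. Compound exposure lasted 30-36 h at 37C, with 4.5 mM final sodium butyrate as control, followed by a ONE-Glo read.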
ELG1 genotox – qHTS screen for small molecules that induce genotoxicity in human embryonic kidney (HEK293T) cells expressing luciferase-tagged ELG1; HEK293T ELG1-luciferase reporter, luminescence, 16 h; 1.3% of 330,000 active; AID 504466, 2011; Potency, µM (top dose mostly 46 µM), inactives show at the top dose activity change, positive = activation, usual class: activators; note: % of control where 0% means no effect; nearly all actives have a fitted effect of over 60% in size
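Cells (2,000/well) expressing the ELG1-luciferase fusion are dosed by pin tool and kept 16 hr at 37 °C, 5% CO2. Signal comes from ONE-Glo luciferase reagent after 30 min at room temperature.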
FLuc modulator – qHTS profiling assay for firefly luciferase inhibitor/activator using purifed enzyme and Km concentrations of substrates (counterscreen for miR-21 project). purified FLuc, Km substrates, luminescence inhibition. Potency, µM (doses to about 57.5 µM), for the others: at the highest dose activity change, negative = inhibition, most hits filed as inhibitors. 6.9% of 360,000 active. AID 588342, 2011;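 note: plate controls were vehicle for no effect and reference inhibitor for full effect; nearly all actives have a fitted effect of over 55% in size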
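Biochemical qHTS of compounds, final roughly 60 µM downward over six points, against 10 nM purified firefly luciferase using Km concentrations of substrates (10 uM D-luciferin, 10 uM ATP) in Tris acetate pH 7.5 buffer; luminescence output.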
Rab9 prom act – qHTS Assay for Rab9 Promoter Activators; Huh7 Rab9 promoter-luciferase reporter, luminescence, 24 h; Potency, µM (top dose mostly 9.22 µM), for inactives: at the top dose activation, negative = inhibition, actives largely listed as activators; 2.8% of 320,000 active; AID 485297, 2010; note: % of control where 0% means no effect; nearly all actives have a fitted effect of over 60% in size
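Huh7 cells stably carrying a Rab9 promoter-luciferase reporter, 1500 cells per well in OP-MEM I with 10% FBS, treated with compound 24 hours at 37C. Luciferase activity read by luminescence after 10 minutes with Amplite reagent.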
NPC1 prom act – qHTS Assay for NPC1 Promoter Activators; Potency, µM (series often up to 9.22 µM), for inactives: top-dose activation, most hits filed as activators; Huh7 NPC1 promoter luciferase reporter, 24 h; 2.4% of 320,000 active; note: % of control where 0% means no effect; nearly all actives have a fitted effect of over 60% in size
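NPC1 promoter–luciferase Huh7 cells; 24 h compound; luminescence.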
ELG1 repair inh – qHTS screen for small molecules that inhibit ELG1-dependent DNA repair in human embryonic kidney (HEK293T) cells expressing luciferase-tagged ELG1 | HEK293T ELG1-luciferase reporter, luminescence, 16 h; DNA damage induced by 5-fluorouridine | 2.3% of 330,000 active | AID 504467, 2011 | Potency, µM (series often up to 46.1 µM), inactives show at the highest dose activity change, negative = inhibition, usual class: inhibitors; note: % is set by controls: 0 for no effect and ±100 for the full control effect; nearly all actives have a fitted effect of over 55% in size
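5-Fluorouridine DNA damage + compound/DMSO, 2,000 cells/well, 16 h, 37 °C/5% CO2. ONE-Glo, 30 min RT, luminescence. Readout = decrease in reporter signal.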
Starred values were filed as active, the others as inactive; ? = inconclusive; / = not tested or not shown. Calls come from the whole dose curve; as a rule, active = well fitted curve in the direction sought with a large enough effect; inconclusive = small, poorly fitted or top-dose-only effect, or another doubt; inactive = no such curve, though single readings can be large; an effect the other way counts as inactive or inconclusive. Potency is the fitted concentration of half-maximal effect.

SMILES	SMN2 splice up	ELG1 genotox	FLuc modulator	Rab9 prom act	NPC1 prom act	ELG1 repair inh
Cn1nc(-c2ccccc2F)c2cc(C(=O)Nc3ccc4c(c3)OCCO4)sc21	29%	11%	9.5µM*	10%	-3%	?
COc1ccc(-c2noc(CSc3nnc(-c4ccncc4)n3-c3cccc(C)c3)n2)cc1OC	5%	/	1%	/	/	/
C=CCNC(=O)CN(Cc1ccccc1)S(=O)(=O)c1ccccc1	/	-3%	1%	-2%	-6%	1%
Cc1ccccc1NC(=O)CS(=O)(=O)c1cccc2nsnc12	/	/	-2%	/	/	/
COc1cccc2c1ncc1c(-c3ccc(C)cc3)nn(-c3cccc([N+](=O)[O-])c3)c12	/	/	-4%	/	/	/
CC(C)NC(=O)N1CCC2(CC1)CCN(S(=O)(=O)c1ccccc1)CC2	-9%	/	/	/	/	/
COc1ccc(C2=NN(c3ccccc3)C(c3cn(CCC(=O)O)nc3-c3ccccc3)C2)cc1 (stereo unspecified)	11%	4%	4.3µM*	16%	7%	?
CC(OC(=O)Cc1c(F)cccc1Cl)C(=O)NCCC1=CCCCC1 (stereo unspecified)	-7%	-1%	-1%	0%	-4%	4%
Cc1ccc(-c2nc3ccccc3[nH]2)cc1NC(=O)c1ccco1	/	24%	15µM*	11%	12%	-4%
Cc1ccc(NC(=O)c2ccc(OCc3c(C)noc3C)cc2)nc1	/	0%	-6%	2%	3%	-17%
O=C(NC1CC1)c1ccc(Cn2c(SCc3ccc(F)cc3)nc3cccnc32)cc1	/	/	1.7µM*	/	/	/
Nc1cc(C(=O)c2ccccc2)ccc1N1CCOCC1	?	6%	17µM*	25%	?	?
COc1cccc(CN(C)C(=O)c2cc(COc3ccc4ncccc4c3)on2)c1	/	-12%	-14%	-56%	-27%	?
CCOc1cc(/C=N/NC(=O)c2ccc(CN3CCOCC3)cc2)ccc1OC	-11%	-4%	-11%	-3%	-8%	-8%
COc1ccc(CN(C)C(=O)c2ccc(COc3ccccc3)cc2)c(OC)c1	/	-19%	3%	-4%	-7%	?
O=C(COC(=O)c1ccccc1)NCCC1=CCCCC1	-5%	0%	15µM*	1%	-1%	-20%
O=C(Nn1cnc2ccccc2c1=O)c1c(F)cccc1F	/	0%	4%	21%	-8%	7%
CN1CCN(C(=O)c2ccccc2NC(=O)c2sc3ccccc3c2Cl)CC1	/	2%	?	13%	1%	15%
c1ccc(OCc2nc(-c3ccccc3)no2)cc1	?	15µM*	27µM*	?	?	?
CCN1CCN(c2ccc(NC(=O)c3cccc(N4CCCC4=O)c3)cc2)CC1	/	30%	?	3%	-1%	?
CC(C)(C)OC(=O)N1CCC(C(=O)Nc2cccc(C(=O)N3CCOCC3)c2)CC1	/	1%	/	/	/	-4%
Cc1ccc(NC(=O)COC(=O)c2ccc(S(=O)(=O)N3CCCC3)cc2)cc1	/	-2%	5%	-5%	-2%	10%
COc1ccc(Nc2nc(-c3cccc(OC)c3O)nc3ccccc23)cc1	/	-5%	3.8µM*	13%	?	?
Cc1cc(/C=C2\SC(=S)N(Cc3ccco3)C2=O)c(C)n1-c1cccnc1	5%	?	4.8µM*	?	?	?
CCOc1ccc(/C=C2/SC(=O)NC2=S)cc1	?	7%	17µM*	?	25%	?
COc1cc(C2=N/C(=C\c3ccccc3)C(=O)O2)cc(OC)c1OC	-2%	/	/	/	/	/
